# From PubChem BioAssay
# KCNQ2 block – KCNQ2 (rat) channel inhibition | actives 1.1% (n = 310,000) | B-score at 10 µM | CHO-K1 KCNQ2, FluxOR thallium flux, 20 min; hits give low values;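 active = fluorescence ratio B-score at most minus 3 library SDs, with starting brightness B-score within 2 library SDs, cut at about -5.5 in these data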
# KCNQ2 enhance – KCNQ2 (rat) channel potentiation | B-score at 10 µM | O88943 | actives 0.54% (n = 310,000) | AID 2239 | CHO-K1 KCNQ2, FluxOR thallium flux fluorescence; hits give high values;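 active = fluorescence ratio B-score at least 3 SD of library B-scores, with initial fluorescence B-score within 3 of them, cut at about 5.3 in these data; same plate scores as AID 2156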;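 also: B-score of peak minus minimum over baseline fluorescence ratio after K+ and Tl+ stimulus; positive B-score means potentiation of KCNQ2 with more thallium influx and brighter signal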
# Kir21 confirm – confirmation of mouse Kir2.1 potassium channel inhibitors; shares compounds with KCNQ2 enhance; actives 41% (n = 2,300); Kir2.1-expressing cells, FluxOR thallium flux fluorescence; hits give low values; Tl flux remaining, % of negative control (hits give low values), % at 10 µM;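 active = Primary-screen hit whose thallium flux fell at least 3 control SD below untreated wells in both duplicates, with normal baseline fluorescence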;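 also: 0% = blank wells without stimulus and 100% = stimulated no-compound controls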
# HEK293 Tl flux – counter-screen for Kir2.1 inhibitors: effect in parental HEK293 cells; shares compounds with KCNQ2 enhance; FluxOR thallium flux fluorescence; 0% = unstimulated blank wells; FluxOR signal as % of negative control (100 = no effect), % at 10 µM; actives 19% (n = 2,300); AID 2105;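 active = dye signal at least 3 control SD above or below untreated wells in both duplicates, raw fluorescence within 3, either direction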;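 also: percent is based on the flux ratio of peak minus minimum fluorescence over baseline F0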
# CHO-K1 Tl ctr – parental CHO-K1 activity in KCNQ2 potentiator counter-screen; shares compounds with KCNQ2 enhance; parental CHO-K1 cells, FluxOR thallium flux fluorescence; zero = vehicle mean+3SD, 100% = vehicle-minus-blank window; activity increase over 3SD of controls, % at 10 µM; actives 43% (n = 1,200);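 active = signal rise of at least 3 SD above the untreated control mean, in both duplicate wells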;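 also: counter screen of KCNQ2 potentiator hits so any rise reflects channel-independent effects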
# KCNQ1 pot spec – human KCNQ1 counter-target activity of KCNQ2 potentiators; shares compounds with KCNQ2 enhance; CHO KCNQ1 stable, FluxOR thallium flux fluorescence; beyond 3SD, as % of vehicle-control signal; activation over 3SD threshold, % at 10 µM; actives 28% (n = 1,200); AID 2283;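 active = fluorescence ratio rise of at least 3 SD of vehicle wells above their mean, in both replicate wells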;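 also: 0% = vehicle mean plus 3 SD and 100% = vehicle minus unstimulated blank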
# KCNQ2 pot confirm – confirmation of rat KCNQ2 potassium channel potentiators; shares compounds with KCNQ2 enhance; CHO-KCNQ2 cells, FluxOR thallium flux fluorescence; potentiation, less the hit threshold, % at 10 µM; actives 68% (n = 1,200); AID 2287;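 active = fluorescence ratio rising 3 SD or more over the vehicle control mean in both replicates, plus primary screen hit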;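 also: peak minus minimum thallium fluorescence divided by baseline after K/Tl stimulus; 0% = vehicle mean plus 3 SD and 100% = vehicle minus unstimulated blank difference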
# Kir21 spec – mouse Kir2.1 off-target activity of KCNQ2 potentiators | shares compounds with KCNQ2 enhance | HEK293 Kir2.1, FluxOR thallium flux fluorescence | activity over 3SD threshold, % at 10 µM | actives 2% (n = 1,200);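 active = fluorescence ratio rise of at least 3 SD above the vehicle-control mean, seen in both replicates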;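 also: 0% = vehicle mean plus 3 SD and 100% = vehicle minus no-stimulus blank window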
# KCNQ2 W236L MoA – potentiates the retigabine-insensitive rat KCNQ2 W236L mutant channel; shares compounds with KCNQ2 enhance; actives 10% (n = 940); current increase over 3SD of negative controls (%), hits give high values, % at 25 µM; CHO KCNQ2-W236L, automated patch clamp current;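 active = current increase at least 3 SD of the untreated controls above them in both duplicate recordings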
# Starred values were filed as active, the others as inactive; i = inactive; · = not tested or not shown. Most compounds without a hit are left out; they make up all but 1.6% or so of the library.
SMILES,KCNQ2 block,KCNQ2 enhance,Kir21 confirm,HEK293 Tl flux,CHO-K1 Tl ctr,KCNQ1 pot spec,KCNQ2 pot confirm,Kir21 spec,KCNQ2 W236L MoA
COc1ccc(CCNC(=O)CCC(=O)n2ncc3ccc(Cl)cc32)cc1OC,i,0.4,·,·,·,·,·,·,·
COc1ccc(CN2CCCC(C(=O)c3ccc4c(c3)OCO4)C2)c(F)c1 (configuration not stated),i,·,56%*,i,·,·,·,·,·
COc1ccccc1Nc1nnc(SCC(=O)NC(=O)Nc2ccc3c(c2)OCCO3)s1,i,0.52,·,·,·,·,·,·,·
O=C(COc1cccc2ccccc12)Nc1ccc(Cl)cc1C(=O)O,i,7.2*,i,129%*,-2,-1,23*,-31,i
CCC1=NN(C(=O)c2ccc(Cl)cc2)C(O)(c2ccc(C)cc2)C1 (configuration not stated),i,2.1,·,·,·,·,·,·,·
Cc1c(C)c2ccc(OC(C)C(=O)NCCc3c[nH]c4ccccc34)cc2oc1=O (configuration not stated),i,·,·,·,·,·,·,·,·
CCC(C)[C@H](NS(=O)(=O)c1ccc(C)cc1)C(=O)N1CCC(C(=O)N2CCC(C(N)=O)CC2)CC1 (some centres not stated),i,0.6,·,·,·,·,·,·,·
Cn1c(C(O)C(O)c2ccccc2)nc2ccccc21 (configuration not stated),i,0.77,·,·,·,·,·,·,·
COc1ccc(C)cc1NC(=O)c1cccc(-c2ccc(OC(C)=O)cc2)c1,i,·,·,·,·,·,·,·,·
Cc1ccc(C(=O)O)cc1NC(=O)Nc1cccc2ccccc12,i,1.2,·,·,·,·,·,·,·
c1ccc2c(c1)ccc1ncccc12,i,0.05,·,·,·,·,·,·,·
Nc1cc(=O)[nH]c(=O)n1CCCc1ccccc1,i,0.99,·,·,·,·,·,·,·
CCN(Cc1ccccc1)Cc1nnnn1Cc1ccccc1,i,·,38%*,69%*,·,·,·,·,·
CC(/C=C1\SC(=S)N(NC(=O)c2ccc(C)cc2)C1=O)=C\c1ccccc1,i,9.2*,i,i,-4,-10,-20,-21,·
CN1CCN(CC#CCn2c3ccccc3c3ccccc32)CC1,i,·,32%*,i,·,·,·,·,·
c1ccc(C[n+]2c(-c3ccccc3)csc2Nc2ccccc2)cc1,i,·,·,·,·,·,·,·,·
O=C(Nc1cccc(NC(=O)c2ccco2)n1)c1ccco1,i,·,·,·,·,·,·,·,·
COc1ccc(CCNC(=O)[C@H](C)N2C(=O)N3CCc4c([nH]c5ccccc45)[C@@]3(C)C2=O)cc1,i,·,·,·,·,·,·,·,·
COc1ccc(OC)c(NC(=O)c2ccc(Cl)cc2)c1,i,6.5*,i,i,-10,-12,9.8*,-27,i
Cn1cccc1/C=N/NC(=O)c1sc2ccccc2c1Cl,i,·,·,·,·,·,·,·,·
CCn1c(=O)n(CC)c2cc(N3CCCC3)c(NC(=O)c3cccc(C)c3)cc21,i,·,·,·,·,·,·,·,·
C=CCN(c1cccc(C(F)(F)F)c1)S(=O)(=O)c1cccc(C(=O)OCC(=O)NC)c1,i,1.6,·,·,·,·,·,·,·
N=c1c2c(-c3ccccc3)c(-c3ccccc3)n(Cc3ccco3)c2ncn1Cc1ccccc1,-5.9*,-5.9,65%*,i,·,·,·,·,·
COc1ccc(S(=O)(=O)N2CCC(N3CCN(c4ccccc4OC)CC3)CC2)cc1,i,0.07,·,·,·,·,·,·,·
O=C(N/N=C/c1ccc([N+](=O)[O-])o1)c1sc2ccccc2c1Cl,i,5.5*,i,i,7.0*,-24,-15,-35,·
CCC(OC(=O)c1ccco1)C(=O)NCc1ccc2c(c1)OCO2 (configuration not stated),i,0.84,·,·,·,·,·,·,·
Cc1cc(C)c2nc(SC(C)C#N)cc(C)c2c1 (configuration not stated),i,5.6*,i,68%*,75*,-9,-12,-44,i
COc1cc(Cl)c(C)cc1NC(=O)CC1CCCC1,i,5.8*,i,i,-9,-18,24*,-32,i
COc1ccc(C(CCN2CCOCC2)c2c(O)cc(OC)cc2OC)cc1 (configuration not stated),i,0.49,·,·,·,·,·,·,·
